Molecules are shown by their SMILES. Inconclusive results are not listed. Active and inactive are the calls of the source. Calls follow the shape of the dose curve; as a rule, active = well fitted cell-killing curve with a large enough effect; inconclusive = small, poorly fitted or top-dose-only effect; inactive = flat fitted curve, though single readings scatter.
Also: nearly all actives have a fitted effect of over 55% in size.
Potency is read from the fitted curve at half-maximal effect.

A short description of one assay: Cell Viability - LYMP2-020 (AID 986).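 As to activity change, negative = viability loss: plate controls were DMSO only for no effect and tetraoctylammonium bromide at 92 µM for full effect.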 To be noted: series mostly up to 92.2 µM; activity change, negative = viability loss: at the top concentration. In short, it runs like this:
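Luminescent ATP signal (CellTiter-Glo, 30 min at room temperature) is the read-out after 24 h compound treatment of lymphoblastoid cells at 37 C. AC50 values come from Hill-equation fits across concentrations.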
`COc1ccc(CN(CCN(C)C)c2ccccn2)cc1`: the “activity change, negative = viability loss” value is -28.6% (inactive). On the same count and under the same terms, for `NC(=Nc1ccccc1)Nc1ccccc1` the value was -10.3% (inactive); for `CN=C(NC#N)NCCSCc1nc[nH]c1C`, -15.3% (inactive). Still for that read-out and setting: for `CCCCNC(=O)NS(=O)(=O)c1ccc(C)cc1` the value was -2.31% (inactive). Take `COc1cc(Cc2cnc(N)nc2N)cc(OC)c1OC`: the “activity change, negative = viability loss” value was -6.32% (inactive). The same measure, in the same setting: for `NC(=O)N1c2ccccc2C=Cc2ccccc21` the value was -3.8% (inactive). Consider `Nc1nc(N)c2nc(-c3ccccc3)c(N)nc2n1`, for which the “activity change, negative = viability loss” value is -29.7% (inactive). Same read-out and setting: the figure for `O=c1[nH]c(=O)n([C@H]2C[C@H](O)[C@@H](CO)O2)cc1Br` is -11.8% (inactive); for `CCCCOCCOCCOCc1cc2c(cc1CCC)OCO2` it is -3.45% (inactive). Turning to `Nc1ncn([C@@H]2O[C@H](CO)[C@@H](O)[C@H]2O)c(=O)n1`, the Potency was 10 µM (active).

A short description of another assay: Cell Viability - LYMP2-022 (AID 987).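 Also: cells exposed to compound for 24 hr.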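 As to viability change, negative = cytotoxic: 0% = DMSO alone and full effect = tetraoctylammonium bromide at 92 µM.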 Conditions: LYMP2-022 lymphoblastoid cell viability; series mostly up to 92.2 µM; viability change, negative = cytotoxic: at the top concentration. An outline of the steps: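 qHTS: human lymphoblastoid cells 2500/well; 5 hr 37 C; cpd added; 24 hr 37 C; CellTiter-Glo, 30 min RT; luminescence. AC50 via Hill fit; tetraoctylammonium bromide positive ctrl.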
For the molecule `NC(=Nc1ccccc1)Nc1ccccc1`, the “viability change, negative = cytotoxic” value is -19.4% (inactive). Consider `CN=C(NC#N)NCCSCc1nc[nH]c1C`, for which the “viability change, negative = cytotoxic” value is -12.4% (inactive). On the same count and under the same terms, for `CCCCNC(=O)NS(=O)(=O)c1ccc(C)cc1` the value was -1.4% (inactive). Still for that read-out and setting: for `COc1cc(Cc2cnc(N)nc2N)cc(OC)c1OC` the value was -4.62% (inactive).

Regarding `NC(=O)N1c2ccccc2C=Cc2ccccc21`, the “viability change, negative = cytotoxic” value is -6.89% (inactive).

Turning to `O=c1[nH]c(=O)n([C@H]2C[C@H](O)[C@@H](CO)O2)cc1Br`, the “viability change, negative = cytotoxic” value was -20.8% (inactive).

For `CCCCOCCOCCOCc1cc2c(cc1CCC)OCO2`, the “viability change, negative = cytotoxic” value was -19.6% (inactive). `Nc1ncn([C@@H]2O[C@H](CO)[C@@H](O)[C@H]2O)c(=O)n1`: the Potency is 15.8 µM (active).

(Values after PubChem BioAssay (NCATS).)
